# According to PubChem BioAssay (NCI):
# The panel holds about 79,000 compounds, 15% with a hit somewhere; the sample as a whole holds those more often. Values without a mark were called inactive. Calls of active or inactive are those of the source. Rule as the data show it: active = growth inhibition above about 70%; inactive = the rest.
# Key:
# [1] = NCI Yeast Anticancer Drug Screen. Data for the sgs1 strain (AID 173);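 also: 0% = growth of vehicle-only control cultures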; conditions: S. cerevisiae sgs1 mutant, stronger effect = higher value
# Outline: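 Strain with an altered DNA repair or cell cycle pathway exposed to compound. Growth then measured. Value = inhibition versus vehicle control.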
# [2] = NCI Yeast Anticancer Drug Screen. Data for the mlh1 rad18 strain (AID 175); conditions: S. cerevisiae mlh1 rad18 strain growth inhibition, stronger effect = higher value
# Outline: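 A repair-deficient yeast strain is exposed to test compound, and growth is scored relative to vehicle-treated controls.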
# [3] = NCI Yeast Anticancer Drug Screen. Data for the rad18 strain (AID 177); conditions: S. cerevisiae rad18 mutant growth inhibition, stronger effect = higher value
# Outline: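 DNA-repair-defective yeast; compound treatment; growth inhibition scored against vehicle.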
# [4] = NCI Yeast Anticancer Drug Screen. Data for the wt1 strain (AID 149);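 also: 0% = growth of vehicle-treated wt1 cultures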; conditions: S. cerevisiae wt1 strain (SPY 50644) growth inhibition, stronger effect = higher value
# Outline: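 Growth inhibition read against vehicle controls after compound exposure of the wt1 yeast strain.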
# [5] = NCI Yeast Anticancer Drug Screen. Data for the rad50EPP+ strain (AID 151);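 also: 0% = growth of vehicle-treated control cultures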; conditions: S. cerevisiae rad50 mutant strain, stronger effect = higher value
# Outline: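 Measured: growth inhibition of rad50EPP+ yeast. Reference: vehicle-treated controls. Screen uses strains with defined genetic alterations in DNA damage repair or cell cycle control.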
# [6] = NCI Yeast Anticancer Drug Screen. Data for the mgt1 strain (AID 153); conditions: S. cerevisiae mgt1 mutant growth inhibition, stronger effect = higher value
# Outline: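 Compounds were applied to mgt1 mutant yeast, and growth was then compared against vehicle-treated control cultures to give percent inhibition.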
# [7] = NCI Yeast Anticancer Drug Screen. Data for the rad50 strain (AID 155);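 also: 0% = growth of vehicle-only cultures of the same strain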; conditions: S. cerevisiae rad50 strain growth inhibition, stronger effect = higher value
# Outline: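 Readout: growth inhibition relative to vehicle-treated cultures. Compound exposure was carried out in a genetically defined yeast strain deficient in DNA damage repair.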
# [8] = NCI Yeast Anticancer Drug Screen. Data for the mec2-1 strain (AID 157); conditions: S. cerevisiae mec2-1 strain, stronger effect = higher value
# Outline: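 Compounds were applied to mec2-1 yeast cells. Their growth was then compared with that of vehicle-treated cultures to give growth inhibition.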
# [9] = NCI Yeast Anticancer Drug Screen. Data for the rad14 strain (AID 159);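 also: 0% = growth of vehicle-treated control cultures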; conditions: S. cerevisiae rad14 strain growth inhibition, stronger effect = higher value
# Outline: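 Growth inhibition vs vehicle controls; genetically altered yeast strain (DNA damage repair defect) treated with test compounds.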
# [10] = NCI Yeast Anticancer Drug Screen. Data for the sgs1 mgt1 strain (AID 161);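 also: 0% = growth of cultures given vehicle only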; conditions: S. cerevisiae sgs1 mgt1 strain, stronger effect = higher value
# Outline: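 This yeast growth screen uses a strain with defined DNA-repair lesions; compound-treated growth is compared with vehicle-treated growth.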
# [11] = NCI Yeast Anticancer Drug Screen. Data for the CLN2oe strain (AID 163);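 also: 0% = growth of vehicle-only control cultures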; conditions: S. cerevisiae CLN2oe strain, stronger effect = higher value
# Outline: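 Cells of an engineered yeast line with disturbed cell-cycle regulation are treated with compound. Inhibition of growth is then calculated relative to the vehicle-treated reference.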
# [12] = NCI Yeast Anticancer Drug Screen. Data for the cln2 rad14 strain (AID 165);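 also: 0% = growth equal to vehicle treated cultures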; conditions: S. cerevisiae cln2 rad14 strain, stronger effect = higher value
# Outline: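 Strain: cln2 rad14 yeast, altered in cell cycle control and DNA damage repair. Read-out: growth inhibition vs vehicle.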
# [13] = NCI Yeast Anticancer Drug Screen. Data for the bub3 strain (AID 167); conditions: S. cerevisiae bub3 mutant strain, stronger effect = higher value
# Outline: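 Readout: yeast growth inhibition, expressed relative to vehicle-only wells. The test organism is a mutant strain from a panel with lesions in DNA repair or checkpoint genes.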
# [14] = NCI Yeast Anticancer Drug Screen. Data for the wt2 strain (AID 169);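 also: 0% = growth of vehicle-treated yeast cultures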; conditions: S. cerevisiae wt2 strain growth inhibition, stronger effect = higher value
# Outline: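 Growth of compound-treated yeast is measured and expressed as inhibition relative to vehicle-only controls.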
# [15] = NCI Yeast Anticancer Drug Screen. Data for the mlh1 strain (AID 171);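 also: 0% = growth of vehicle-treated control cultures of the same strain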; conditions: S. cerevisiae mlh1 strain growth inhibition, stronger effect = higher value
# Outline: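 Test agents were incubated with yeast bearing a defined DNA damage repair or cell cycle control alteration; values are growth inhibition normalised to vehicle-treated cultures.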
# [16] = NCI Yeast Anticancer Drug Screen. Data for the rad52 strain (AID 147);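 also: 0% = growth of vehicle-treated control cultures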; conditions: S. cerevisiae rad52 mutant growth inhibition, stronger effect = higher value
# Outline: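 Growth of repair-deficient yeast cells was compared between compound-treated and vehicle-treated cultures to give percent inhibition.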
# [17] = at 5.0 µM (retest, dose inferred, filed as 0.5)
# [18] = at 50.0 µM (retest, dose inferred, filed as 5.0)
compound,measurement,setting,value
CCN1/C(=C/c2ccc3ccccc3[n+]2CC)C=Cc2ccccc21,growth inhibition,[1]; at 1.2 µM,-9%
same,growth inhibition,[1]; at 3.7 µM,-17%
same,growth inhibition,[1]; at 11.0 µM,93% (active)
same,growth inhibition,[1]; at 33.0 µM,97% (active)
same,growth inhibition,[1]; at 100.0 µM,97% (active)
same,growth inhibition,[2]; [17],100% (active)
same,growth inhibition,[2]; [18],99% (active)
same,growth inhibition,[2]; at 50.0 µM,90.2% (active)
same,growth inhibition,[3]; at 1.2 µM,-5%
same,growth inhibition,[3]; at 3.7 µM,-4%
same,growth inhibition,[3]; at 11.0 µM,90% (active)
same,growth inhibition,[3]; at 33.0 µM,96% (active)
same,growth inhibition,[3]; at 100.0 µM,97% (active)
NCc1c(O)ccc2ccccc12,growth inhibition,[4]; at 1.2 µM,8%
same,growth inhibition,[4]; at 3.7 µM,11%
same,growth inhibition,[4]; at 11.0 µM,27%
same,growth inhibition,[4]; at 33.0 µM,90% (active)
same,growth inhibition,[4]; at 100.0 µM,99% (active)
same,growth inhibition,[5]; at 1.2 µM,-5%
same,growth inhibition,[5]; at 3.7 µM,-18%
same,growth inhibition,[5]; at 11.0 µM,10%
same,growth inhibition,[5]; at 33.0 µM,52%
same,growth inhibition,[5]; at 100.0 µM,88% (active)
same,growth inhibition,[6]; at 1.2 µM,-2%
same,growth inhibition,[6]; at 3.7 µM,-7%
same,growth inhibition,[6]; at 11.0 µM,3%
same,growth inhibition,[6]; at 33.0 µM,98% (active)
same,growth inhibition,[6]; at 100.0 µM,99% (active)
same,growth inhibition,[7]; at 1.2 µM,-11%
same,growth inhibition,[7]; at 3.7 µM,-10%
same,growth inhibition,[7]; [17],-150%
same,growth inhibition,[7]; at 11.0 µM,2%
same,growth inhibition,[7]; at 33.0 µM,92% (active)
same,growth inhibition,[7]; [18],83% (active)
same,growth inhibition,[7]; at 50.0 µM,89.2% (active)
same,growth inhibition,[7]; at 100.0 µM,98% (active)
same,growth inhibition,[8]; at 1.2 µM,-3%
same,growth inhibition,[8]; at 3.7 µM,-1%
same,growth inhibition,[8]; [17],-46%
same,growth inhibition,[8]; at 11.0 µM,4%
same,growth inhibition,[8]; at 33.0 µM,25%
same,growth inhibition,[8]; [18],-15%
same,growth inhibition,[8]; at 50.0 µM,47.5%
same,growth inhibition,[8]; at 100.0 µM,99% (active)
same,growth inhibition,[9]; at 1.2 µM,-3%
same,growth inhibition,[9]; at 3.7 µM,5%
same,growth inhibition,[9]; at 11.0 µM,49%
same,growth inhibition,[9]; at 33.0 µM,99% (active)
same,growth inhibition,[9]; at 100.0 µM,99% (active)
same,growth inhibition,[10]; [17],-60%
same,growth inhibition,[10]; [18],74% (active)
same,growth inhibition,[10]; at 50.0 µM,85.9% (active)
same,growth inhibition,[11]; at 1.2 µM,-6%
same,growth inhibition,[11]; at 3.7 µM,-4%
same,growth inhibition,[11]; at 11.0 µM,-1%
same,growth inhibition,[11]; at 33.0 µM,18%
same,growth inhibition,[11]; at 100.0 µM,98% (active)
same,growth inhibition,[12]; [17],-53%
same,growth inhibition,[12]; [18],-25%
same,growth inhibition,[12]; at 50.0 µM,17.2%
same,growth inhibition,[13]; at 1.2 µM,-7%
same,growth inhibition,[13]; at 3.7 µM,-4%
same,growth inhibition,[13]; [17],-71%
same,growth inhibition,[13]; at 11.0 µM,0%
same,growth inhibition,[13]; at 33.0 µM,79% (active)
same,growth inhibition,[13]; [18],60%
same,growth inhibition,[13]; at 50.0 µM,93.7% (active)
same,growth inhibition,[13]; at 100.0 µM,98% (active)
same,growth inhibition,[14]; at 1.2 µM,6%
same,growth inhibition,[14]; at 3.7 µM,9%
same,growth inhibition,[14]; at 11.0 µM,70% (active)
same,growth inhibition,[14]; at 33.0 µM,99% (active)
same,growth inhibition,[14]; at 100.0 µM,99% (active)
same,growth inhibition,[15]; at 1.2 µM,-10%
same,growth inhibition,[15]; at 3.7 µM,-4%
same,growth inhibition,[15]; at 11.0 µM,4%
same,growth inhibition,[15]; at 33.0 µM,96% (active)
same,growth inhibition,[15]; at 100.0 µM,98% (active)
same,growth inhibition,[1]; at 1.2 µM,-10%
same,growth inhibition,[1]; at 3.7 µM,-5%
same,growth inhibition,[1]; at 11.0 µM,37%
same,growth inhibition,[1]; at 33.0 µM,99% (active)
same,growth inhibition,[1]; at 100.0 µM,99% (active)
same,growth inhibition,[2]; [17],-138%
same,growth inhibition,[2]; [18],83% (active)
same,growth inhibition,[2]; at 50.0 µM,94% (active)
same,growth inhibition,[3]; at 1.2 µM,-6%
same,growth inhibition,[3]; at 3.7 µM,-6%
same,growth inhibition,[3]; at 11.0 µM,7%
same,growth inhibition,[3]; at 33.0 µM,87% (active)
same,growth inhibition,[3]; at 100.0 µM,99% (active)
Cc1cccc(/C=N\NC(=S)N2CCCCC2)n1,growth inhibition,[16]; at 1.2 µM,-17%
same,growth inhibition,[16]; at 3.7 µM,67%
same,growth inhibition,[16]; at 11.0 µM,97% (active)
same,growth inhibition,[16]; at 33.0 µM,98% (active)
same,growth inhibition,[16]; at 100.0 µM,97% (active)
same,growth inhibition,[5]; at 1.2 µM,-10%
same,growth inhibition,[5]; at 3.7 µM,-17%
same,growth inhibition,[5]; at 11.0 µM,86% (active)
same,growth inhibition,[5]; at 33.0 µM,97% (active)
same,growth inhibition,[5]; at 100.0 µM,97% (active)
same,growth inhibition,[7]; at 1.2 µM,19%
same,growth inhibition,[7]; at 3.7 µM,57%
same,growth inhibition,[7]; [17],98% (active)
same,growth inhibition,[7]; at 11.0 µM,97% (active)
same,growth inhibition,[7]; at 33.0 µM,97% (active)
same,growth inhibition,[7]; [18],100% (active)
same,growth inhibition,[7]; at 50.0 µM,88.8% (active)
same,growth inhibition,[7]; at 100.0 µM,98% (active)
same,growth inhibition,[8]; at 1.2 µM,-41%
same,growth inhibition,[8]; at 3.7 µM,93% (active)
same,growth inhibition,[8]; [17],97% (active)
same,growth inhibition,[8]; at 11.0 µM,98% (active)
same,growth inhibition,[8]; at 33.0 µM,99% (active)
same,growth inhibition,[8]; [18],100% (active)
same,growth inhibition,[8]; at 50.0 µM,93.2% (active)
same,growth inhibition,[8]; at 100.0 µM,98% (active)
same,growth inhibition,[9]; at 1.2 µM,-19%
same,growth inhibition,[9]; at 3.7 µM,90% (active)
same,growth inhibition,[9]; at 11.0 µM,98% (active)
same,growth inhibition,[9]; at 33.0 µM,98% (active)
same,growth inhibition,[9]; at 100.0 µM,98% (active)
same,growth inhibition,[10]; [17],97% (active)
same,growth inhibition,[10]; [18],99% (active)
same,growth inhibition,[10]; at 50.0 µM,91.5% (active)
same,growth inhibition,[11]; at 1.2 µM,8%
same,growth inhibition,[11]; at 3.7 µM,85% (active)
same,growth inhibition,[11]; at 11.0 µM,98% (active)
same,growth inhibition,[11]; at 33.0 µM,98% (active)
same,growth inhibition,[11]; at 100.0 µM,91% (active)
same,growth inhibition,[12]; [17],98% (active)
same,growth inhibition,[12]; [18],100% (active)
same,growth inhibition,[12]; at 50.0 µM,92.8% (active)
same,growth inhibition,[13]; at 1.2 µM,-2%
same,growth inhibition,[13]; at 3.7 µM,93% (active)
same,growth inhibition,[13]; [17],97% (active)
same,growth inhibition,[13]; at 11.0 µM,98% (active)
same,growth inhibition,[13]; at 33.0 µM,99% (active)
same,growth inhibition,[13]; [18],99% (active)
same,growth inhibition,[13]; at 50.0 µM,91.8% (active)
same,growth inhibition,[13]; at 100.0 µM,99% (active)
same,growth inhibition,[14]; at 1.2 µM,7%
same,growth inhibition,[14]; at 3.7 µM,92% (active)
same,growth inhibition,[14]; at 11.0 µM,99% (active)
same,growth inhibition,[14]; at 33.0 µM,99% (active)
same,growth inhibition,[14]; at 100.0 µM,95% (active)
same,growth inhibition,[15]; at 1.2 µM,-33%
same,growth inhibition,[15]; at 3.7 µM,63%
same,growth inhibition,[15]; at 11.0 µM,98% (active)
same,growth inhibition,[15]; at 33.0 µM,98% (active)
same,growth inhibition,[15]; at 100.0 µM,99% (active)
same,growth inhibition,[2]; [17],98% (active)
same,growth inhibition,[2]; [18],99% (active)
same,growth inhibition,[2]; at 50.0 µM,88.7% (active)
same,growth inhibition,[3]; at 1.2 µM,-7%
same,growth inhibition,[3]; at 3.7 µM,92% (active)
same,growth inhibition,[3]; at 11.0 µM,97% (active)
same,growth inhibition,[3]; at 33.0 µM,98% (active)
same,growth inhibition,[3]; at 100.0 µM,98% (active)
